# Test results: PubChem BioAssay AID1662 (Broad Institute, 2009)
# Screen size: about 300,000 compounds; about 4,000 (1.3%) were called active. The list comes from a sample in which actives are over-represented; it also holds similar structures and randomly drawn compounds. Unmarked numbers belong to inactive results.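 How the source made its calls: active means mean replicate score, as percent of positive control median, at least 50; inconclusive means mean below 50 but one replicate at or above 50; inactive means mean and every replicate below 50.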
# Assay: S. pyogenes SKKanGAS growth inhibitors in kanamycin, primary screen, streptokinase expression inhibitor project, SKKanGAS strain, BacTiter-Glo luminescence (AID 1662);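 further: strain carries kanamycin resistance gene driven by streptokinase promoter and grows in 40 µg/ml kanamycin; loss of luminescence reflects streptokinase promoter inhibition or plain growth inhibition; 0% = median of DMSO wells and 100% = positive control at its reference dose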
# Settings: 6 h, at 7.5 µM, hits give high values
row,SMILES,inhibition
1,COc1ccccc1-c1n[nH]c2c1[C@H](C)CC[C@H]2C(C)C,91.1% (active)
2,COC(=O)c1cc(-c2cccs2)nc2ccccc12,-7.36%
3,O=C(OCc1ccc(Br)cc1)c1cccc(-c2nnc(-c3ccccc3)o2)c1,7.23%
4,CCOC(=O)c1cnc(-n2nc(C)cc2C)nc1NNc1cc(C)nc(-c2ccccc2)n1,101% (active)
5,CCC(NC(=O)C1CCCC1)c1ccc(C)cc1 (stereo not given),5.2%
6,CCCCCN(C(=O)CCC(=O)OCCOc1ccc(OC)cc1)c1c(N)n(CCCC)c(=O)[nH]c1=O,-3.52%
7,Cc1ccc(S(=O)(=O)NCCc2nnc3ccc(SCc4cccnc4)nn23)cc1,4.92%
8,O=C(Nc1nnc(-c2ccco2)o1)c1ccc(S(=O)(=O)N2CCOCC2)cc1,1.36%
9,O=C(Cc1c(F)cccc1Cl)N1CCN(C(=O)c2ccco2)CC1,-1.63%
10,CC(=O)N(CN1C(=O)C2C3C=CC(C3)C2C1=O)c1cccc(Cl)c1 (stereo not given),-0.219%
11,COc1cc(C(=O)NCC(=O)N2CC=C(c3ccccc3)CC2)cc(OC)c1OC,9.79%
12,Cc1cccc(OCC(=O)NC2CC(C)(C)NC(C)(C)C2)c1,1.54%
13,COc1ccc2nc(Nc3nc4ccc(NC(C)=O)cc4s3)sc2c1,54.9% (active)
14,CCN(CC)S(=O)(=O)c1ccc(N(C)Cc2ccc(C(F)(F)F)cc2)nc1,-5.95%
15,CN(C(=O)Nc1ccc(Cl)cc1)n1cnc2ccccc2c1=O,3.63%
16,O=C(C1CCCO1)N(c1ccc(F)cc1)C1C=CS(=O)(=O)C1 (stereo not given),-0.303%
17,CCOC(=O)N1CCN(S(=O)(=O)c2ccc(OC)cc2)CC1,-0.833%
18,O=C(N/N=C/c1cccc([N+](=O)[O-])c1)c1ccncc1,1.34%
19,Cc1ccc(-c2csc(NNC(=O)c3ccccc3)n2)cc1,55.1% (active)
20,Cc1ccc2c(C)c(C(=O)N3CCN(c4ccncc4)CC3)oc2c1C,4.31%
21,C=CCn1c(SCC(=O)NCC2CCCO2)nc2sc(C)c(C)c2c1=O (stereo not given),-1.04%
22,OC(COc1cccc2ccccc12)CN1CCN(c2ccccn2)CC1 (stereo not given),13.1%
23,O=S(=O)(c1cc(Cl)ccc1Cl)N1CCN(Cc2ccco2)CC1,2.62%
24,COC(=O)C1=C(C)NC(=O)CC1c1ccccc1OC (stereo not given),4.98%
25,CC1CN(C(=S)Nc2ccccc2F)CC(C)O1 (stereo not given),-2.73%
